According to PubChem BioAssay AID686978 (National Center for Advancing Translational Sciences (NCATS), 2013):
Among all 420,000 compounds or so, about 64,000 (15%) were called active. Inconclusive results (about 27%) are left out. The call rests on the fitted dose curve; in most records, active means well fitted inhibition curve with a large enough effect; inconclusive means small, poorly fitted or top-dose-only effect; inactive means flat fitted curve, though single readings scatter. These entries were drawn from the full list. A call without a number means that no potency is given here.

Experiment: qHTS for Inhibitors of human tyrosyl-DNA phosphodiesterase 1 (TDP1): qHTS in cells in absence of CPT; further: nearly all actives have a fitted effect of over 55% in size
Settings: DT40 Tdp1-/- hTDP1 cells, no CPT, ATP luminescence, 48 h; activity change, negative = growth inhibition: at 46.2 µM (top of the series)
How it was run: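 A cellular qHTS used chicken DT40 cells lacking endogenous Tdp1 but carrying stably transfected human TDP1. Compounds were applied without camptothecin, and cell growth kinetics were judged by ATP-dependent luminescence after ≥48 hr.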
Potency means the concentration at half of the fitted maximal effect.

SMILES	Potency
FC(F)(F)c1cc(Nc2nc3ccccc3c3nncn23)ccc1Cl	16.4 µM (active)
CCn1c(SCC(=O)NC2CCCC2)nnc1-c1ccoc1C	inactive
O=C(CSc1nnc2ccc(-c3ccncc3)nn12)N1CCCCC1	inactive
Cc1cc(C)c2nc(-c3cccnc3)cc(C(=O)Nc3ccc(S(=O)(=O)Nc4onc(C)c4C)cc3)c2c1	inactive
Cc1nnc(NC(=O)CCC(=O)N2CCC(C)CC2)s1	inactive
CN1CCC(=NNC(=O)c2ccc(N(Cc3ccc(Cl)cc3)S(C)(=O)=O)cc2)CC1	inactive
O=C(C[n+]1cc(-c2ccc(Cl)c(Cl)c2)n2c1CCC2)c1cccs1	18.4 µM (active)
CNC(=O)COc1ccc(S(=O)(=O)Nc2ccccc2)cc1	inactive
O=C(/C=C/c1ccc(F)cc1)Nc1cccc(S(=O)(=O)Nc2cccc(C(F)(F)F)c2)c1	8.2 µM (active)
Cc1ccc(N2CCN(c3ccc(C)cc3)C2c2ccccn2)cc1	inactive
CC(Sc1nncn1C)C(=O)Nc1ccccc1-c1ccccc1 (stereo not drawn)	inactive
COc1ccc(C)cc1NC(=S)Nc1ccccc1SC	inactive
CCOc1ccc(CN2CCN(CCCc3ccccc3)C(CCO)C2)cc1 (stereo not drawn)	20.6 µM (active)
Brc1ccc(-c2noc(-c3ccccc3)n2)o1	inactive
Cc1ccc(C(=O)NC(C)C(c2cccs2)N2CCOCC2)cc1C (stereo not drawn)	18.4 µM (active)
O=C(COc1ccc(F)cc1)N(CC1=CCS(=O)(=O)C1)c1ccccc1	inactive
O=C(NCCN1CCOCC1)Nc1cccc(Cl)c1	inactive
Cc1sc2ncnc(SCC(=O)Nc3ccc(CN4CCCC4)cc3)c2c1C	inactive
CCOC(=O)CSc1nnc(NC(=O)C2CC(=O)N(c3ccc(F)cc3)C2)s1 (stereo not drawn)	inactive
COc1cccc(-n2c(SCC(=O)NC3CCS(=O)(=O)C3)nc3ccccc3c2=O)c1 (stereo not drawn)	inactive
CCOC1=C2[C@H]([C@H]3C(=O)N(c4ccccc4)C(=O)[C@H]3C1)[C@@H](c1ccccc1)N(S(=O)(=O)c1ccc(C)cc1)[C@H]2c1ccccc1	inactive
COc1ccc(CNC(=O)CC2Oc3ccc(C)cc3NC2=O)cc1 (stereo not drawn)	inactive

SMILES	Potency
CCOC(=O)N1CCN(CC(=O)c2c(C)[nH]c3ccccc23)CC1	18.4 µM (active)
CC(=O)N(CN1C(=O)C2C3C=CC(C3)C2C1=O)c1cccc(Cl)c1 (stereo not drawn)	inactive
COCCCNC(=O)C1CC(=O)N(CCc2ccccc2)C1 (stereo not drawn)	inactive
COC(=O)CN1C(=O)[C@H]2[C@@H](/C=C/c3ccccc3)N3C(=O)CN(CC4CC4)C(=O)[C@@]3(Cc3ccccc3)[C@H]2C1=O	inactive
CC(=O)Nc1ccc(S(=O)(=O)NCC2CCC(C(=O)NCCc3ccccc3)CC2)cc1 (stereo not drawn)	inactive
Cc1cc(Br)ccc1NC(=O)CCCOc1cc(=O)n(C)c2ccccc12	25.9 µM (active)
Cc1ccc(N2C(=O)CC(Nc3cccc4ccccc34)C2=O)cc1 (stereo not drawn)	inactive
CCCCNC(=O)CSc1nccn1Cc1ccccc1	inactive
COc1ccccc1-n1c(CNC(=O)c2ccccc2)nnc1SCC(=O)Nc1nnc(C)s1	inactive
COc1cccc(-c2ccc(C#N)c(SCC(=O)NCCc3ccc(Cl)cc3)n2)c1	inactive
O=C(c1cccc([N+](=O)[O-])c1)N1CCN(C(=O)c2ccco2)CC1	inactive
COc1ccc(NC(=S)NCCN2CCC(C)CC2)cc1	inactive
CCOC(=O)C1CCCN(C(=O)c2sc3nc(C)nc(N4CCOCC4)c3c2C)C1 (stereo not drawn)	inactive
COC(=O)[C@]1(CC(C)C)N[C@H](c2ccc(SC3CCCCC3)cc2)[C@@H]2C(=O)N(C)C(=O)[C@@H]21	23.1 µM (active)
C[C@@H]1NC(=O)c2cc([N+](=O)[O-])cc(F)c2NCCC[C@@H](C(N)=O)NC(=O)[C@H](CC(N)=O)NC1=O	inactive
O=S(=O)(NCc1ccccn1)c1ccc(F)cc1	inactive
Cc1cnc(C(=O)Oc2cccc(Cl)c2Cl)cn1	inactive
Cc1cccc(C(=O)Nc2ccc(S(=O)(=O)N3CCCCC3c3cccnc3)cc2)c1 (stereo not drawn)	18.4 µM (active)
O=C(Nc1nc2ccc([N+](=O)[O-])cc2s1)c1ccc(S(=O)(=O)N2CCCc3ccccc32)cc1	4.11 µM (active)
CCOc1ncccc1C(=O)OCC(=O)N1c2ccccc2CC1C (stereo not drawn)	inactive
Cc1nc(N2CCN(c3ccccn3)CC2)c2c(C)c(C(=O)Nc3ccc(F)cc3)sc2n1	20.6 µM (active)
O=S(=O)(NCCSc1ccccn1)c1ccc(Cl)cc1	inactive

SMILES	Potency
CCOc1cc(C(=O)OCC(=O)Nc2cccc(C)c2)ccc1OCC(=O)N1CCOCC1	inactive
O=C(CN1C2=NCCN2c2ccccc21)c1cccs1	inactive
Cn1c(SCc2c(F)cccc2Cl)nnc1-c1cnccn1	inactive
O=C(CN1C(=O)c2ccc([N+](=O)[O-])cc2C1=O)Nc1nnc(C2CC2)s1	inactive
CCCCCCCCCCCC(=O)O[C@H](CC(=O)O)C[N+](C)(C)C	inactive
NC(=O)COC(=O)c1ccc2c(c1)C(=O)N(Cc1ccco1)C2=O	inactive
CCOC(=O)COc1cc(O)c2c(=O)cc(-c3ccccc3)oc2c1	inactive
Cc1ccc(N2C(=O)C3C(c4ccccc4)(C2=O)C3(c2ccccc2)c2ccccc2)cc1 (stereo not drawn)	13 µM (active)
CCc1[nH]nc(C(=O)N2CCCC(CO)(Cc3ccc(F)cc3F)C2)c1C (stereo not drawn)	inactive
O=C(c1ccc2c(c1)C(=O)N(c1ccc(Cl)cc1)C2=O)N1CCN(c2ccccn2)CC1	inactive
Cc1c(S(=O)(=O)N2CC(C)CC(C)C2)c(=O)n(C)c(=O)n1C (stereo not drawn)	inactive
CCSCc1nc(N)nc(NCCc2ccccc2)n1	inactive
COc1nc(OC)nc(N(C)CCO)n1	inactive
Cn1c(=NC(=O)C2CC2)sc2cc(F)cc(F)c21	inactive
CCOC(=O)N1CCN(C(=O)c2ccc(S(=O)(=O)c3ccc(C)cc3)c(NC(C)=O)c2)CC1	inactive
CCCn1c(N)c(C(=O)CSc2nnc(Cc3cccs3)n2C2CC2)c(=O)[nH]c1=O	inactive
COc1cc(C)ccc1OCC(=O)OCC(=O)c1ccc[nH]1	inactive
CCOC(=O)C1CCN(C(=O)Nc2ccc(C)c(Cl)c2)CC1	inactive
CCCCn1c(=O)c2oc3ccccc3c2n(CC(=O)Nc2ccccc2OC)c1=O	inactive
C/C(CC(C)C)=N\Oc1nc(C)cc(C)n1	inactive
Cc1nc(C)c(C(=O)Nc2cccc(C)c2C)o1	inactive
COc1ccc(NC(=O)c2sc3nc(-c4cc5cccc(OC)c5oc4=O)[nH]c(=O)c3c2C)cc1	inactive

SMILES	Potency
Fc1ccccc1/C=N/n1c(-c2cccnc2)n[nH]c1=S	inactive
CC(C)CN(CC(C)C)C(=O)CN1c2cccc3cccc(c23)S1(=O)=O	inactive
COc1cccc(-n2c(=O)c3c(C)c(C(=O)N(C)C)sc3n(CC(=O)NCCc3ccc(OC)c(OC)c3)c2=O)c1	inactive
CC1CN(C(=S)Nc2ccc(S(N)(=O)=O)cc2)CC(C)O1 (stereo not drawn)	inactive
COc1ccc(C(=O)NC(=S)NNC(=O)CCc2ccccc2)cc1	6.51 µM (active)
Cc1cc([N+](=O)[O-])c(=O)[nH]c1C	inactive
CN1/C(=C\C=C2\N=C(c3ccc(F)cc3)OC2=O)C(C)(C)c2ccccc21	23.1 µM (active)
C(=N/N1CCN(c2ccccc2)CC1)/c1cccs1	inactive
CCCS(=O)(=O)N1CCN(C(=O)c2cccs2)CC1	inactive
CCn1c(C(C)C)n[nH]c1=S	inactive
CC1CCCCC1NC(=O)COC(=O)Cc1ccc(Cl)cc1 (stereo not drawn)	inactive
CCS(=O)(=O)N(C)[C@@H]1c2cc(C#N)ccc2OC(C)(C)[C@H]1O	inactive
O=[N+]([O-])c1ccc(Oc2ccc(F)cc2Br)c2ccncc12	23.1 µM (active)
Cn1c(CCNS(=O)(=O)c2ccc(F)cc2)nnc1SCc1cccnc1	inactive
CCOC(=O)c1c(C(C#N)C#N)cc(C)nc1C	inactive
CCOC(=O)N1CCN(C(=O)c2ccccc2SCC(=O)NCC2CCCCC2)CC1	inactive
Cc1ccc(C(=O)Nc2ncccc2C)cc1S(=O)(=O)N1CCOCC1	inactive
O=[N+]([O-])c1ccc(N(CCO)Cc2ccccc2)c([N+](=O)[O-])c1	inactive
Oc1ccc(-n2nnnc2SCc2c(F)cccc2Cl)cc1	inactive
COC(=O)[C@H](Cc1ccccc1)NC(=O)Nc1ccc(S(N)(=O)=O)cc1	inactive
O=C(C1CCCO1)N(c1ccc(F)cc1)C1C=CS(=O)(=O)C1 (stereo not drawn)	inactive
O=S1(=O)CCN(C2CCCCCCCCCCC2)CC1	20.6 µM (active)

SMILES	Potency
CCOc1ccc(CCNC(=O)CN2C(=O)NC3(CCc4ccccc43)C2=O)cc1OCC (stereo not drawn)	inactive
CCCC1C(c2ccccc2)C(C#N)(C#N)C2(C#N)CC1(N)NC2=O (stereo not drawn)	inactive
COc1cccc(C2/C(=C(/O)c3ccc(F)cc3)C(=O)C(=O)N2CCN(C)C)c1 (stereo not drawn)	inactive
c1ccc2cc3c(NCCN4CCOCC4)ccnc3cc2c1	20.6 µM (active)
Cc1ccc(-c2cc(=O)c3ccc(F)cc3[nH]2)cc1	13 µM (active)
O=C(NC1(C(F)(F)F)NC(=O)N(C2CCCCC2)C1=O)c1ccco1 (stereo not drawn)	inactive
CN(CC(=O)Nc1ccccc1Cl)C(=O)c1ccccc1SCC(=O)N1CCCC1	inactive
CC(NC(=O)CCCC1CCCCC1)c1ccc(S(N)(=O)=O)cc1 (stereo not drawn)	inactive
O=C(COC(=O)c1n[nH]c2ccccc12)Nc1ccccc1Br	inactive
O=C1C[C@@H]2c3c(cccc3CN1Cc1ccccc1)C[C@@H](O)[C@H]2O	inactive
CCc1ccc2oc(-c3ccc(C)c(NC(=O)/C=C/c4ccco4)c3)nc2c1	18.4 µM (active)
O=C(NC1CCC(O)CC1)c1ccccc1OCc1ccc(F)cc1 (stereo not drawn)	inactive
C=Cc1ccc(Cn2c(C(=O)OC)cc3sc(C)cc32)cc1	inactive
COc1ccccc1CNC(=O)c1ccc(CS(=O)(=O)c2ccccc2)o1	inactive
O=c1c(-c2cccs2)nc2cnc(Oc3ccccc3)nc2n1-c1ccccc1	inactive
COCCN(CC(=O)Nc1ccccc1C)S(=O)(=O)c1ccc(S(=O)(=O)N2CCCC2)cc1	inactive
COc1ccccc1C(=O)NCCC(=O)N(C)Cc1cccnc1	inactive
Cc1ccc([N+](=O)[O-])cc1S(=O)(=O)N1CCCN(C)CC1	inactive
Cc1ccc(CSCC(=O)N(C)CC(=O)Nc2cccc(F)c2)cc1	inactive
Cc1ccc(C(=O)N2CCCC(c3ccccc3)=N2)cc1	inactive
